Compound activity as filed in PubChem BioAssay.
Sampled rows, rich in hits. Any-hit rate of the full collection: about 0.54%.
pAkt inh = blocks phosphorylation of Akt. Neuro2A IGF-stimulated pAkt S473 HTRF, 20 min; hits give low values. 360,000 compounds, 0.32% hits. activity change, % for hits at 50 µM; in the data active = activity change below about -80%; inconclusive = mostly about -51% to -80%; also: % is scaled to controls: 0 for no effect and ±100 for the full control effect
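Single-point screen (50 µM final compound) in Neuro2A cells stimulated 20 min with 6 nM IGF at 37 deg C. After lysis, Ser473-phosphorylated Akt read by HTRF (ex 330 nm, em 615/665 nm) as the 665/615 ratio.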
Menin-MLL TR inh = displaces Texas Red mutant MLL peptide from human menin; O00255; Menin + Texas Red MLL mutant peptide, fluorescence polarization; Potency, µM (doses to about 61.6 µM), inactives show at the top dose FP activity change, negative = inhibition, usual class: inhibitors; 270,000 compounds, 0.23% hits; AID 1768; active = well fitted inhibition curve with a large enough effect in the polarisation, with a control signal flat, not every such curve was filed as active; inconclusive = small, poorly fitted or top-dose-only effect, or effect the other way, or a change in a side signal; inactive = no such curve, though single readings can be large or run the other way; the % refers to the polarisation; also: potency is read from the fitted curve at half-maximal effect; % of control where 0% means no effect
Target sequence (O00255 whole entry, looked up): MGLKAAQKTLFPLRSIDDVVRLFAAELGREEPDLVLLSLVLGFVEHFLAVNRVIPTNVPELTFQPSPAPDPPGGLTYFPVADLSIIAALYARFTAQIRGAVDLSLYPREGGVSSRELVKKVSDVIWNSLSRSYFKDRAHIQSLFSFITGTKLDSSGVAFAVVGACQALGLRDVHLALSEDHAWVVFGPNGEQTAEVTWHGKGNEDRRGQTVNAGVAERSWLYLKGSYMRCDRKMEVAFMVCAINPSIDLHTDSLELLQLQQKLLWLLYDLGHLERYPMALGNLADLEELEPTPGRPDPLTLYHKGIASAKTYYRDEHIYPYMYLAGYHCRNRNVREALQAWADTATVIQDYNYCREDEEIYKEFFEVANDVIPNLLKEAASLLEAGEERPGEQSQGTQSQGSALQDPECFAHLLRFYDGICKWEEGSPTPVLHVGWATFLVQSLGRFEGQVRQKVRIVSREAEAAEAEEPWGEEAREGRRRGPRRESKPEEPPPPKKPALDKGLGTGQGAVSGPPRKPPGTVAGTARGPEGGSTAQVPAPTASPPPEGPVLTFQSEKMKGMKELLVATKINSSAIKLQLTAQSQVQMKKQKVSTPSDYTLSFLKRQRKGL
LDHA inh = blocks human lactate dehydrogenase A | 480,000 compounds, 0.15% hits | activity change, % (values are at about 110 or 230 µM) | purified LDHA, NADH/diaphorase-resazurin fluorescence; hits give low values | AID 1347041; in the data active = activity change below about -30%; inconclusive = mostly about -25% to -30%;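 also: plate controls were DMSO wells for no effect and wells without enzyme for full effect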
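Human LDH5 (2 nM) was incubated with 0.06 mM NADH and 0.2 mM pyruvate for 5 min at room temperature in Tris pH 7.4. Remaining NADH was coupled through diaphorase/resazurin, and resorufin fluorescence was read at 0 and 20 min.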
Menin MLL FP FL = inhibitors of human menin-MLL interaction, wild-type MLL peptide | 290,000 tested, under 10 active | Fluorescence polarization, fluorescein-MLL peptide displacement from menin | FP activity change, % at 61.4 µM; active = well fitted curve in the direction sought with a large enough effect in the polarisation, not every such curve was filed as active; inconclusive = small, poorly fitted or top-dose-only effect, or effect the other way, or a change in a side signal; inactive = no such curve, though single readings can be large or run the other way; the % refers to the polarisation; also: % of control where 0% means no effect
CXXC DNA block = MLL CXXC-DNA interaction inhibition; 290,000 compounds, 0.037% hits; Potency, µM (highest dose often 115 µM), inactives show at the top dose activity change, negative = inhibition, usual class: inhibitors; Q03164; MLL-CXXC / FITC-HOXA9 DNA fluorescence polarization; active = well fitted inhibition curve with a large enough effect in the polarisation, with a control signal flat, not every such curve was filed as active; inconclusive = small, poorly fitted or top-dose-only effect, or effect the other way, or a change in a side signal; inactive = no such curve, though single readings can be large or run the other way; the % refers to the polarisation; also: potency is read from the fitted curve at half-maximal effect
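Fluorescence polarization: 7 uM MLL-CXXC (stock) preincubated 5 min with compounds, then 50 nM fluorescein-HOX-A9 DNA (stock) added; 30 min ambient. Buffer 50 mM Tris-HCl pH 7.5, 50 mM NaCl, 1 mM DTT, 0.05% BSA.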
mIDH1 inhibitor = human IDH1 R132H inhibition | O75874 | IDH1-R132H enzyme, NADPH consumption, diaphorase/resazurin fluorescence | Potency, µM (doses to about 76.6 µM), for inactives: top-dose activity change, negative = inhibition, actives largely listed as inhibitors | 390,000 compounds, 0.093% hits; active = well fitted inhibition curve with a large enough effect; inconclusive = small, poorly fitted or top-dose-only effect; inactive = no such curve, though single readings can be large or run the other way; also: potency is read from the fitted curve at half-maximal effect; % is scaled to controls: 0 for no effect and ±100 for the full control effect; nearly all actives have a fitted effect of over 65% in size
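IDH1-R132H (0.5 ug/mL) preincubated 30 min with compound, then NADPH (0.016 mM) and alpha-KG (2 mM) added; 80 min at RT, pH 7.5. Remaining NADPH coupled via diaphorase/resazurin to fluorescence (540/590 nm); concentration-response curves normalized to no-enzyme control.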
* marks the source's active call; other numbers are inactive results; i = inactive; ? = inconclusive; / = no result shown; ! = not active in a repeat.

SMILES	pAkt inh	Menin-MLL TR inh	LDHA inh	Menin MLL FP FL	CXXC DNA block	mIDH1 inhibitor
CCN=C1SC(CC(=O)NC(N)=O)C(=O)N1CC (configuration not stated)	-106%*	-3%	-3	7	7%	4%
Cc1cccc(-c2nc3n(CC(=O)N4CCCCCC4)c(C)cc(=O)n3n2)c1	/	/	-31*	/	/	/
Cc1ccc(C2C3=C(CC(C)(C)CC3=O)Nc3c2c(=O)[nH]c(=O)n3Cc2ccccc2)cc1 (configuration not stated)	/	/	-2	/	/	/
O=C1C2C3c4ccccc4C(c4ccccc43)[C@@H]2C(=O)N1c1nc(-c2ccccc2)cs1 (some centres not stated)	i	?	0	0	-5%	2%
N#Cc1nc(-c2ccccc2Cl)oc1N1CCOCC1	i	-11%	-32*!	0	1%	3%
O=C(Nc1ccccc1C(=O)N1CCN(c2ccccc2)CC1)C1CC(=O)N(c2ccc(F)cc2)C1 (configuration not stated)	/	/	-1	/	/	/
CCOC(=O)c1ccc(NC(=O)CCc2nc(-c3ccccc3)no2)cc1	-101%*	?	6	3	9%	4%
Cc1cc(NCCCn2ccnc2)n2ncc(-c3ccccc3)c2n1	-90%*	0%	-11	?	8%	2%
COc1ccc(OC)c(S(=O)(=O)N2CCN(CC(O)CN3CCOCC3)CC2)c1 (configuration not stated)	i	/	-4	/	/	3%
CC(=O)Nc1ccc(NC(=O)c2ccc3ccccc3n2)cc1	/	/	-16	/	/	/
CCc1cc(C)nc(C)c1O	/	/	2	/	/	/
COc1ccc(NC(=S)N2CCN(C(c3ccccc3)c3ccccc3)CC2)cc1OC	i	-3%	5	2	0%	-1%
CC(C)Nc1ccc(Nc2ccnc3cc4ccccc4cc23)cc1	i	/	6	4	?	0%
CCOc1ccccc1OCCOCCN1CCN(Cc2ccccc2)CC1	i	-17%	-31*	1	-1%	18%
CC1=C(CCC(=O)O)c2cc3nc(cc4[nH]c(cc5[nH]c(cc1n2)c(C)c5C(C)O)c(C)c4C(C)O)C(C)=C3CCC(=O)O (configuration not stated)	/	?	/	-22	/	/
CCCCCC(=O)N1C[C@@H](n2cc(C3CC3)nn2)[C@H](O)C[C@@H]1c1ccc(C)cc1	i	/	-32*	/	/	2%
COc1cc(NC(=O)Cn2c(SCc3cccc(C)c3)nc3ccncc32)cc(OC)c1	/	/	6	/	/	/
C1=CC2CC1CC2CN1CCN(Cc2ccccc2)CC1 (configuration not stated)	i	-17%	-32*	0	-6%	2%
c1ccc(CCNc2ccnc3cc4ccccc4cc23)cc1	i	22µM*	13	-21	?	20%
CN(C)/C=C(\C#N)C(=O)c1cccc(Oc2ccc(Br)cc2)c1	-112%*	29%	2	-1	-10%	7%
CC(=O)c1c(C)[nH]c(C(=O)CSc2nc3ccccc3n2C)c1C	-85%*	?	-3	-1	-12%	11%
N#Cc1nc(-c2ccccc2Cl)oc1N1CCCCCC1	/	/	-12	/	/	/
O=C(COc1ccc(C(=S)N2CCOCC2)cc1)N1CCOCC1	i	3%	-4	-6	?	9%
O=c1cc(-c2ccccc2)[nH]c2nc3ccccc3n12	-107%*	-11%	-3	5	14%	3%
O=C(N/N=C/c1cc(Br)cc(Cl)c1O)c1ccc2c(c1)OCO2	i	/	-32*	/	/	3%
SMILES	pAkt inh	Menin-MLL TR inh	LDHA inh	Menin MLL FP FL	CXXC DNA block	mIDH1 inhibitor
CCCn1c(N)c(C(=O)CSc2nc3ccccc3n2CCC#N)c(=O)n(C)c1=O	i	11%	-3	0	6%	4%
CCC(=O)N1CCc2cc(Br)cc(S(=O)(=O)CC(=O)OC)c21	-107%*	-7%	-4	2	-11%	-2%
COc1ccc(NC(C)C(=O)N(C)Cc2cccc(F)c2)c(OC)c1 (configuration not stated)	/	/	25	/	/	/
CN1CCN(C(C)(C)CNC(=S)Nc2ccc(Cl)cc2Cl)CC1	/	/	10	/	/	/
CSc1ccccc1NC(=O)CN(C)C(C)C(=O)NCc1ccc2c(c1)OCO2 (configuration not stated)	i	/	-47*	/	/	0%
Cc1cc(C#N)c2ccccc2n1	-109%*	5%	-4	-2	-2%	4%
O=C(c1cc(-c2ccccc2Cl)nc2ccc(Br)cc12)N1CCN(c2ccccn2)CC1	i	/	0	/	/	8%
COc1cc(NC(=O)CCc2c(C)c3ccc(O)cc3oc2=O)cc(OC)c1	/	/	9	/	/	/
O=C(Nc1ccc(C2=NCCN2)cc1)c1ccc(C(=O)Nc2ccc(C3=NCCN3)cc2)c(Cl)c1	i	-12%	-33*	4	?	1%
O=C(Nc1ccc2c(c1)OCCO2)C1CCCN1S(=O)(=O)c1ccc(Cl)cc1 (configuration not stated)	-111%*	7%	-5	-1	1%	-1%
Cc1ccc(NC(=O)CN2CCN(Cc3ccccc3)CC2)cc1	i	0%	-3	0	3%	-8%
Clc1ccc(/C=N/Nc2c(Cl)cc(Cl)cc2Cl)cc1	/	/	1	/	/	/
COc1cc(/C=N/NC(=O)c2ccncc2)ccc1OC(C)=O	i	8%	-1	0	3%	8%
COc1ccccc1N1CCN(CC(=O)NCC2CCCO2)CC1 (configuration not stated)	i	12%	-43*	2	22%	3%
OCCN1CCN(C(=S)Nc2cccc(C(F)(F)F)c2)CC1	i	/	-33*!	4	-1%	-6%
CSc1ccccc1NC(=O)CSc1cc(C)c2ccccc2n1	/	/	-6	/	/	/
O=c1[nH]c(CN2CCN(c3ccccc3O)CC2)nc2ccccc12	-110%*	14%	8	1	8%	-1%
COc1ccc(C2=Nn3c(nnc3-c3ccccc3OC)SC2)cc1OC	i	11µM*	-6	5	-6%	-5%
CCSc1ncnc2sc3c(c12)CCC3	i	5%	-5	0	6%	6%
Cc1cc(C)c(C#N)c(SCc2ccc(C#N)cc2)n1	-92%*	-3%	-3	0	11%	1%
Cc1ccc(Nc2nnc(SCC(=O)Nc3ncc(S(=O)(=O)c4ccc([N+](=O)[O-])cc4)s3)s2)cc1	i	?	-4	4	7%	5%
Oc1ccc(N=Cc2ccc3ccccc3c2)cc1	/	/	116	/	/	/
Cc1cccc(NCCNc2cccc(C)c2)c1	-104%*	7%	3	1	4%	5%
